# Experimental data taken from PubChem BioAssay (EPA / NIEHS).
# Values joined by “and” are separate entries in the source; they are usually repeats but may differ in a detail not shown here. Identical values can stand only once. Records with an inconclusive call do not appear. Active and inactive are the calls of the source. Rule for the calls: active = hit-call score of the fitted dose curve at least 0.9, where 1 is the maximum; inconclusive = response in the unintended direction; inactive = score below 0.9.
# Columns and labels:
# AR (gene 367) [1] = target: AR (gene 367) (UniProt P10275); test: ACEA_AR_agonist_80hr: ACEA Biosciences xCELLigence Real-Time Cell Analysis on Androgen Receptor Agonism for Proliferation (AID 2283783);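 note: hits increase impedance growth signal above DMSO baseline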
# In short: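 Eight concentrations, 1:4 serial dilution from a 100 uM final top, in biological duplicate. Impedance-based real-time growth of 22Rv1 cells after overnight baseline, recorded hourly and read at 80 hours. Controls: testosterone, MG132, assay media.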
# AR (gene 367) [2] = target: AR (gene 367) (UniProt P10275); test: ACEA_AR_antagonist_80hr: ACEA Biosciences xCELLigence Real-Time Cell Analysis on Androgen Receptor Antagonism for Proliferation (AID 2283787);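 note: 22Rv1 human prostate cancer cells with growth followed by electrical impedance; hits lower the impedance growth signal relative to DMSO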
# In short: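 Impedance-based real-time growth of 22Rv1 prostate cells, read 80 h after dosing. Eight concentrations, 1:4 series, top 100 uM final (0.5% DMSO), n = 2; signal decrease scored against DMSO.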
# [3] = STM_H9_NormalizedViability: Cytotoxicity Assessment at 120 hours in the Stemina devTOX quickPredict H9 human embryonic stem cell (hESC)-based Assay (AID 2283784)
# In short: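 CellTiter-Fluor RFU, background-subtracted, expressed relative to 0.1% DMSO neutral control by plate. Pluripotent H9 cells; treatment with daily re-dosing. Plates carried 1uM methotrexate (positive) and 5 nM methotrexate (negative) references.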
# [4] = ACEA_ER_AUC_viability: ACEA Biosciences xCELLigence Real-Time Cell Analysis on Estrogen Receptor Agonism for Viability (AID 2283782);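 note: hit means loss of impedance signal meaning reduced cell growth or viability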
# In short: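 Viability endpoint: reduced impedance area under the curve relative to DMSO, recorded by real-time electrode sensing over ~80 h of continuous exposure. Duplicate plates of T47D in hormone-depleted medium; eight concentrations, 1:4 dilutions, 100 uM maximum.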
# [5] = ATG_M_06_XSP1: Attagene TRANS-FACTORIAL Multi-Species (XSP1) HepG2 Assay for M06 Transcription Factor (Internal Marker) (AID 2283790)
# In short: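 This background-control readout tracks M06 reporter mRNA, measured by RT-PCR and capillary electrophoresis. HepG2 cells transiently carrying the GAL4-UAS reporter panel were dosed for 24 h with 3 nM 6-alpha-fluorotestosterone added for partial AR stimulation; increases were scored relative to DMSO.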
# [6] = ATG_M_61_XSP1: Attagene TRANS-FACTORIAL Multi-Species (XSP1) HepG2 Assay for M61 Transcription Factor (Internal Marker) (AID 2283797)
# In short: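 Background-control readout: reporter transcripts measured by RT-PCR and capillary electrophoresis 24 h after dosing transiently transfected HepG2 multi-reporter cells, with 3 nM 6-alpha-fluorotestosterone present. Fitted in the positive direction relative to DMSO.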
# AR (gene 367), sequence (P10275 whole entry, looked up): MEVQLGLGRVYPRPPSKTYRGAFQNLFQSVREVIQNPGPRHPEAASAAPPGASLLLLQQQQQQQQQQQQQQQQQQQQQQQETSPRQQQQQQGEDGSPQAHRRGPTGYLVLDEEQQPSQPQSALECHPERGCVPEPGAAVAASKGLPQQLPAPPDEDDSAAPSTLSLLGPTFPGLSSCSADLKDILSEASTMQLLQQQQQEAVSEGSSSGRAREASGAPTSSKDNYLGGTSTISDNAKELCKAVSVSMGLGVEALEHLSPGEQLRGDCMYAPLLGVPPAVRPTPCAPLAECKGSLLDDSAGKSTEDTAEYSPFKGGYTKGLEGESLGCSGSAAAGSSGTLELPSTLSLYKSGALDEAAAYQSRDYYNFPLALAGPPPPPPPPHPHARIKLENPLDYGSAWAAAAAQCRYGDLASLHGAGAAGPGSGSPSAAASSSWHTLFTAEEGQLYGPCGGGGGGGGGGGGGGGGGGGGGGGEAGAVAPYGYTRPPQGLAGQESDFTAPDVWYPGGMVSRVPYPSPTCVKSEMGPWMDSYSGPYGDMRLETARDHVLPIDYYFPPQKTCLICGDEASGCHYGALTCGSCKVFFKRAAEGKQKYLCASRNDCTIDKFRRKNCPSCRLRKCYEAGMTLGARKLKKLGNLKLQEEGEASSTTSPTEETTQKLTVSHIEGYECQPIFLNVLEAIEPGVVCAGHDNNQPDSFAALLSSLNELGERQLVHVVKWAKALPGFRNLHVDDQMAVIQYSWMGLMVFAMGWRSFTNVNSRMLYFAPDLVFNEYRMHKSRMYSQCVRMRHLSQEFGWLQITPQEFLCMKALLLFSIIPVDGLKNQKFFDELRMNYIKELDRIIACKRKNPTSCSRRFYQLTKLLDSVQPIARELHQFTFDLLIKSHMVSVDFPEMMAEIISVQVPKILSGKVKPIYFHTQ
compound,measurement,setting,value
CCCCCCCCOC(=O)c1ccccc1C(=O)OCCCCCCCC,outcome,AR (gene 367) [1],inactive
same,AC50,AR (gene 367) [2],50 µM (active)
COS(=O)(=O)OC,outcome,[3],inactive
Cc1cc(O)ccc1Cl,outcome,[3],inactive
NS(=O)(=O)C(F)(F)C(F)(F)C(F)(F)C(F)(F)C(F)(F)C(F)(F)C(F)(F)C(F)(F)F,AC50,[4],77.8 µM (active) and 132 µM (active)
same,AC50,AR (gene 367) [2],66.1 µM (active)
CCC(C)c1cc([N+](=O)[O-])cc([N+](=O)[O-])c1O (centres undefined),outcome,[3],inactive
O=C(N[C@H]1CN2CCC1CC2)c1cc2ccoc2cn1,outcome,AR (gene 367) [1],inactive
same,AC50,AR (gene 367) [2],33.1 µM (active)
C=CC(N)=O,outcome,[3],inactive
O=C(NC(=O)c1c(F)cccc1F)Nc1cc(Cl)c(OC(F)(F)C(F)F)c(Cl)c1,outcome,AR (gene 367) [1],inactive
same,AC50,AR (gene 367) [2],50 µM (active)
CCCCCCCCCC[N+](C)(C)CCCCCCCCCC,AC50,[4],5.4 µM (active)
same,AC50,[3],2.5 µM (active)
CCC(=O)O[C@H]1CC[C@H]2[C@@H]3CCC4=CC(=O)CC[C@]4(C)[C@H]3CC[C@]12C,AC50,[4],92.4 µM (active) and 88.5 µM (active)
same,AC50,AR (gene 367) [1],0.207 nM (active) and 0.285 nM (active) and 0.61 nM (active)
same,AC50,[3],28.6 µM (active)
ClC1=C(Cl)[C@]2(Cl)[C@@H]3[C@H]4C[C@H]([C@@H]5O[C@H]45)[C@@H]3[C@@]1(Cl)C2(Cl)Cl,outcome,[4],inactive
same,AC50,[3],88.1 µM (active)
CC(C)(O)C(=O)Nc1ccc([N+](=O)[O-])c(C(F)(F)F)c1,outcome,AR (gene 367) [1],inactive
same,outcome,[5],inactive
same,outcome,[6],inactive
CCCCCCOC(=O)c1ccccc1C(=O)OCCCCCC,outcome,[4],inactive
same,outcome,[3],inactive
Clc1ccc(C(Cl)(Cl)Cl)cc1,AC50,[3],83.6 µM (active)
c1ccc(-c2ccccc2)cc1,outcome,[4],inactive
same,outcome,AR (gene 367) [2],inactive
CO/C=C(/C(=O)OC)c1ccccc1COc1cccc(C(F)(F)F)n1,outcome,[3],inactive
CCOCCOC(C)=O,outcome,[3],inactive
